In PubChem BioAssay (Tox21):
Inconclusive results are not listed. Where a call stands in place of a potency, no number is given. Some compounds were tested as several samples or in several runs, with calls that do not always agree. Activity calls are given as the source filed them. The call rests on the fitted dose curve; in most records, active means well fitted curve in the direction sought with a large enough effect in the repeat runs; inconclusive means weak or mixed curves; inactive means no such curve, though single readings can be large; an effect the other way counts as inactive or inconclusive.

Assays:
[1] = qHTS RealTime-Glo MT Cell Viability Assay in HEK293 cells - 16 hour (AID 1224872); further: nearly all actives have a fitted effect of over 50% in size; further: potency means the concentration at half of the fitted maximal effect
In short: (§1)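 HEK293 cells seeded with NanoLuc/prosubstrate reagent, rested 5 h at 37 C, then dosed and kept at 37 C up to 40 h. Nonlytic real-time luminescence from viable cells read at 0, 8, 16, 24, 32 and 40 h.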

[2] = qHTS RealTime-Glo MT Cell Viability Assay in HepG2 cells - 8 hour (AID 1224873); further: nearly all actives have a fitted effect of over 55% in size; further: potency means the concentration at half of the fitted maximal effect
In short: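 HepG2 cells (600/well) mixed with RealTime-Glo MT reagent, settled 5 h at 37 C/5% CO2 before compound addition. Nonlytic NanoLuc luminescence from viable-cell prosubstrate reduction read repeatedly during 40 h treatment at 37 C.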

[3] = qHTS RealTime-Glo MT Cell Viability Assay in HEK293 cells - 40 hour (AID 1224874); conditions: RealTime-Glo luminescence; max response: stronger effect = lower value; further: nearly all actives have a fitted effect of over 50% in size; further: potency means the concentration at half of the fitted maximal effect
In short: (§2)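 Real-time viability in HEK293: signal arises when living cells convert a prosubstrate for NanoLuc in the medium, so luminescence tracks viable cell number. Compound (23 nL, DMSO) added 5 h post-seeding; kinetic reads at 0–40 h, 37 C.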

[4] = A CellTox Green Cytotoxicity Assay to monitor cytotoxicity in HEK293 cells - 24 hour (AID 1224875); further: nearly all actives have a fitted effect of over 45% in size; further: potency means the concentration at half of the fitted maximal effect
In short: (§3)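 Cells (HEK293, 600/well) and dye reagent are dispensed together. After 5 h at 37 C, 23 nL compound is pinned in. Plates stay at 37 C for 40 h with fluorescence read at 0h, 8h, 16h, 24h, 32h and 40h.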

[5] = A CellTox Green Cytotoxicity Assay to monitor cytotoxicity in HepG2 cells - 16 hour (AID 1224876); further: nearly all actives have a fitted effect of over 45% in size; further: potency means the concentration at half of the fitted maximal effect
In short: (§4)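 Cells and non-lytic dye reagent are dispensed together (600 HepG2 cells/well) and incubated 5 h before DMSO compound transfer. Kinetic fluorescence is then recorded in the same wells during 40 h at 37 C.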

[6] = qHTS RealTime-Glo MT Cell Viability Assay in HepG2 cells - 32 hour (AID 1224877); further: nearly all actives have a fitted effect of over 55% in size; further: potency means the concentration at half of the fitted maximal effect
In short: (§5)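 HepG2 cells (600/well) were dispensed with RealTime-Glo reagents, incubated 5 h at 37 °C, then treated with compounds in DMSO for up to 40 h. Nonlytic NanoLuc luminescence reflecting viable cells was read at each stated time point.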

[7] = A CellTox Green Cytotoxicity Assay to monitor cytotoxicity in HepG2 cells - 24 hour (AID 1224878); further: nearly all actives have a fitted effect of over 45% in size; further: potency means the concentration at half of the fitted maximal effect
In short: as §4

[8] = A CellTox Green Cytotoxicity Assay to monitor cytotoxicity in HepG2 cells - 40 hour (AID 1224879); further: nearly all actives have a fitted effect of over 40% in size; further: potency means the concentration at half of the fitted maximal effect
In short: as §4

[9] = qHTS RealTime-Glo MT Cell Viability Assay in HEK293 cells - 0 hour (AID 1224880); further: nearly all actives have a fitted effect of over 45% in size; further: potency means the concentration at half of the fitted maximal effect
In short: as §2

[10] = A CellTox Green Cytotoxicity Assay to monitor cytotoxicity in HEK293 cells - 32 hour (AID 1224881); further: nearly all actives have a fitted effect of over 40% in size; further: potency means the concentration at half of the fitted maximal effect
In short: as §3

[11] = A CellTox Green Cytotoxicity Assay to monitor cytotoxicity in HepG2 cells - 0 hour (AID 1224882); further: nearly all actives have a fitted effect of over 35% in size
In short: as §4

[12] = A CellTox Green Cytotoxicity Assay to monitor cytotoxicity in HepG2 cells - 32 hour (AID 1224883); further: nearly all actives have a fitted effect of over 50% in size; further: potency means the concentration at half of the fitted maximal effect
In short: as §4

[13] = A CellTox Green Cytotoxicity Assay to monitor cytotoxicity in HEK293 cells - 8 hour (AID 1224884); further: nearly all actives have a fitted effect of over 35% in size
In short: as §3

[14] = qHTS RealTime-Glo MT Cell Viability Assay in HepG2 cells - 16 hour (AID 1224885); further: nearly all actives have a fitted effect of over 50% in size; further: potency means the concentration at half of the fitted maximal effect
In short: as §5

[15] = qHTS RealTime-Glo MT Cell Viability Assay in HEK293 cells - 24 hour (AID 1224886); further: nearly all actives have a fitted effect of over 50% in size; further: potency means the concentration at half of the fitted maximal effect
In short: as §1

[16] = qHTS RealTime-Glo MT Cell Viability Assay in HEK293 cells - 8 hour (AID 1224887); further: nearly all actives have a fitted effect of over 50% in size; further: potency means the concentration at half of the fitted maximal effect
In short: as §2

[17] = A CellTox Green Cytotoxicity Assay to monitor cytotoxicity in HEK293 cells - 16 hour (AID 1224888); further: nearly all actives have a fitted effect of over 35% in size; further: potency means the concentration at half of the fitted maximal effect
In short: as §3

[18] = qHTS RealTime-Glo MT Cell Viability Assay in HepG2 cells - 0 hour (AID 1224889); further: nearly all actives have a fitted effect of over 50% in size; further: potency means the concentration at half of the fitted maximal effect
In short: as §5

[19] = qHTS assay to identify small molecule antagonists of the estrogen receptor alpha (ER-alpha) signaling pathway using the BG1 cell line in the presence of 0.1 nM 17-beta-estradiol - cell viability counter screen (AID 1259241); further: nearly all actives have a fitted effect of over 40% in size; further: potency means the concentration at half of the fitted maximal effect
In short: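 Viability in VM7Luc4E2 cells after 22 hr compound exposure under 0.1 nM 17beta-estradiol stimulation, by CellTiter-Fluor.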

[20] = A CellTox Green Cytotoxicity Assay to monitor cytotoxicity in HepG2 cells - 8 hour (AID 1224890); further: nearly all actives have a fitted effect of over 45% in size; further: potency means the concentration at half of the fitted maximal effect
In short: as §4

CC(C)CBr
Potency [1]: inactive | Potency [2]: inactive | max response [3]: 0.766% (inactive) | Potency [4]: inactive | Potency [5]: inactive | Potency [6]: inactive | Potency [7]: inactive | Potency [8]: inactive | Potency [9]: inactive | Potency [10]: inactive | Potency [11]: inactive | Potency [12]: inactive | Potency [13]: inactive | Potency [14]: inactive | Potency [15]: inactive | Potency [16]: inactive | Potency [17]: inactive | Potency [18]: inactive | Potency [19]: inactive

N#CCc1ccc(Cl)cc1
Potency [1]: inactive | Potency [2]: inactive | max response [3]: 1.31% (inactive) | Potency [4]: inactive | Potency [5]: inactive | Potency [6]: inactive | Potency [7]: inactive | Potency [8]: inactive | Potency [9]: inactive | Potency [10]: inactive | Potency [11]: inactive | Potency [12]: inactive | Potency [13]: inactive | Potency [14]: inactive | Potency [15]: inactive | Potency [16]: inactive | Potency [17]: inactive | Potency [18]: inactive | Potency [20]: inactive | Potency [19]: inactive

O=c1ssc(Cl)c1Cl
Potency [1]: 17.4 µM (active) | Potency [2]: 21.9 µM (active) | Potency [3]: 13.8 µM (active) | Potency [4]: 38.9 µM (active) | Potency [5]: 19.5 µM (active) | Potency [6]: 21.9 µM (active) | Potency [7]: 19.5 µM (active) | Potency [8]: 19.5 µM (active) | Potency [9]: 24.5 µM (active) | Potency [10]: 24.5 µM (active) | Potency [11]: inactive | Potency [12]: 19.5 µM (active) | Potency [14]: 21.9 µM (active) | Potency [15]: 15.5 µM (active) | Potency [16]: 17.4 µM (active) | Potency [17]: 38.9 µM (active) | Potency [18]: 43.6 µM (active) | Potency [20]: 24.5 µM (active) | Potency [19]: inactive

CCCCCCCCCCCCBr
Potency [1]: inactive | Potency [2]: inactive | max response [3]: -12.1% (inactive) | Potency [4]: inactive | Potency [5]: inactive | Potency [6]: inactive | Potency [7]: inactive | Potency [8]: inactive | Potency [9]: inactive | Potency [10]: inactive | Potency [11]: inactive | Potency [12]: inactive | Potency [13]: inactive | Potency [14]: inactive | Potency [15]: inactive | Potency [16]: inactive | Potency [18]: inactive | Potency [20]: inactive | Potency [19]: inactive

C1CCC2CCCCC2C1 (stereo unspecified)
Potency [1]: inactive | Potency [2]: inactive | max response [3]: 15.5% (inactive) | Potency [4]: inactive | Potency [5]: inactive | Potency [6]: inactive | Potency [7]: inactive | Potency [8]: inactive | Potency [9]: inactive | Potency [10]: inactive | Potency [11]: inactive | Potency [12]: inactive | Potency [13]: inactive | Potency [14]: inactive | Potency [15]: inactive | Potency [16]: inactive | Potency [17]: inactive | Potency [18]: inactive | Potency [19]: inactive

O=[N+]([O-])c1cc(C(F)(F)F)c(Cl)c([N+](=O)[O-])c1Cl
Potency [1]: 6.92 µM (active) | Potency [2]: 43.6 µM (active) | Potency [3]: 4.9 µM (active) | Potency [4]: 7.76 µM (active) | Potency [5]: 49 µM (active) | Potency [6]: 21.9 µM (active) | Potency [7]: 24.5 µM (active) | Potency [8]: 19.5 µM (active) | Potency [9]: inactive | Potency [10]: 7.76 µM (active) | Potency [11]: inactive | Potency [12]: 21.9 µM (active) | Potency [13]: inactive | Potency [14]: 38.9 µM (active) | Potency [15]: 6.16 µM (active) | Potency [16]: 11 µM (active) | Potency [17]: 11 µM (active) | Potency [20]: 54.9 µM (active) | Potency [19]: 61.1 µM (active)

N#CCCO
Potency [1]: inactive | Potency [2]: inactive | max response [3]: 5.8% (inactive) | Potency [4]: inactive | Potency [5]: inactive | Potency [6]: inactive | Potency [7]: inactive | Potency [8]: inactive | Potency [9]: inactive | Potency [10]: inactive | Potency [11]: inactive | Potency [12]: inactive | Potency [13]: inactive | Potency [14]: inactive | Potency [15]: inactive | Potency [16]: inactive | Potency [18]: inactive | Potency [20]: inactive | Potency [19]: inactive

ClC1=C(Cl)[C@]2(Cl)[C@@H]3[C@@H](Cl)[C@@H](Cl)C[C@@H]3[C@@]1(Cl)C2(Cl)Cl
Potency [1]: inactive | Potency [2]: inactive | max response [3]: 15.9% (inactive) | Potency [4]: inactive | Potency [5]: inactive | Potency [6]: inactive | Potency [7]: inactive | Potency [8]: inactive | Potency [9]: inactive | Potency [10]: inactive | Potency [11]: inactive | Potency [12]: inactive | Potency [13]: inactive | Potency [14]: inactive | Potency [15]: inactive | Potency [16]: inactive | Potency [18]: inactive | Potency [20]: inactive | Potency [19]: inactive

N#CCCSCCC#N
Potency [1]: inactive | Potency [2]: inactive | max response [3]: 8.18% (inactive) | Potency [4]: inactive | Potency [5]: inactive | Potency [6]: inactive | Potency [7]: inactive | Potency [8]: inactive | Potency [9]: inactive | Potency [10]: inactive | Potency [11]: inactive | Potency [12]: inactive | Potency [13]: inactive | Potency [14]: inactive | Potency [15]: inactive | Potency [16]: inactive | Potency [17]: inactive | Potency [18]: inactive | Potency [20]: inactive | Potency [19]: inactive

C[As+](C)(C)CC(=O)[O-]
Potency [1]: inactive | Potency [2]: inactive | max response [3]: -9.67% (inactive) | Potency [4]: inactive | Potency [5]: inactive | Potency [6]: inactive | Potency [7]: inactive | Potency [8]: inactive | Potency [9]: inactive | Potency [10]: inactive | Potency [11]: inactive | Potency [12]: inactive | Potency [13]: inactive | Potency [14]: inactive | Potency [15]: inactive | Potency [16]: inactive | Potency [17]: inactive | Potency [18]: inactive | Potency [20]: inactive | Potency [19]: inactive

Clc1ccc(C(c2ccccc2Cl)C(Cl)(Cl)Cl)cc1 (stereo unspecified)
Potency [1]: 49.3 µM (active) and inactive | Potency [2]: inactive | Potency [3]: 49.3 µM (active) | max response [3]: -21.7% (inactive) | Potency [4]: inactive | Potency [5]: inactive | Potency [7]: inactive | Potency [8]: inactive | Potency [10]: 55.3 µM (active) and inactive | Potency [11]: inactive | Potency [12]: inactive | Potency [13]: inactive | Potency [14]: inactive | Potency [15]: 49.3 µM (active) and inactive | Potency [16]: 49.3 µM (active) and inactive | Potency [17]: inactive | Potency [18]: inactive | Potency [19]: inactive
